Assay results from PubChem BioAssay (NCATS).
Inconclusive results are not listed. Calls of active or inactive are those of the source. Calls come from the whole dose curve; as a rule, active = well fitted inhibition curve with a large enough effect; inconclusive = small, poorly fitted or top-dose-only effect; inactive = flat fitted curve, though single readings scatter. Where a SMILES comes first, the peptide text is derived from it. [ ]: non-standard residue; d: D form. 2Abz = Nc1ccccc1C(=O)O

How the values were obtained:
[1] = target: Glutathione peroxidase 1 (Homo sapiens) (UniProt P07203); assay: Primary qHTS Assay for Inhibitors of Recombinant Selenoprotein Glutathione Peroxidase 1 (GPX1) (AID 1845191); note: nearly all actives have a fitted effect of over 65% in size; for activity, negative = inhibition: % is set by controls: 0 for no effect and ±100 for the full control effect
How it was run: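 GPX1 10 nM, GR 100 nM, GSH 1 mM, NADPH 0.5 mM, CHP 0.5 mM (final). 30-min cpd preincubation, RT. Ex340/Em450 read t=0, t=15 min.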

[2] = target: Phospholipid hydroperoxide glutathione peroxidase GPX4 (Homo sapiens) (UniProt P36969); assay: Primary qHTS Assay for Inhibitors of Recombinant Selenoprotein Glutathione Peroxidase 4 (GPX4) (AID 1845192); note: nearly all actives have a fitted effect of over 65% in size; for activity change, negative = inhibition: series mostly up to about 50 µM; % is set by controls: 0 for no effect and ±100 for the full control effect
How it was run: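 qHTS, GR-coupled: GPX4 200 nM + cpd 30 min RT → GSH 1 mM, NADPH 0.5 mM, GR 100 nM → CHP 0.5 mM start; fluor 340/450 at t0 and t15 min; no-enzyme wells as control.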

[3] = target: Luciferin 4-monooxygenase (Photinus pyralis) (UniProt P08659); assay: Primary firefly luciferase (FLuc) qHTS assay for identification of artifact compounds. (AID 1845220); note: nearly all actives have a fitted effect of over 60% in size;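 for activity change, negative = inhibition: series mostly up to about 54 µM; plate controls were DMSO vehicle for no effect and no enzyme for full effect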
How it was run: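 Reaction readout was CCD-imaged luminescence, taken 5 min after adding 10 nM purified firefly enzyme to compound-treated wells holding 10 uM luciferin and ATP in pH 7.6 buffer.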

Chain of Phospholipid hydroperoxide glutathione peroxidase GPX4 (Homo sapiens) (P36969 whole entry, looked up): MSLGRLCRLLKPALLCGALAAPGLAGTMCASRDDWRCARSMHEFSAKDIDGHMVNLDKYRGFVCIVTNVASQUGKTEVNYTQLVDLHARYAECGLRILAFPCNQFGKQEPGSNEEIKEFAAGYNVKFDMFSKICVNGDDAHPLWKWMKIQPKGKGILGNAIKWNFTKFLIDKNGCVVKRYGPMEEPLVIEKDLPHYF
Chain of Glutathione peroxidase 1 (Homo sapiens) (P07203 whole entry, looked up): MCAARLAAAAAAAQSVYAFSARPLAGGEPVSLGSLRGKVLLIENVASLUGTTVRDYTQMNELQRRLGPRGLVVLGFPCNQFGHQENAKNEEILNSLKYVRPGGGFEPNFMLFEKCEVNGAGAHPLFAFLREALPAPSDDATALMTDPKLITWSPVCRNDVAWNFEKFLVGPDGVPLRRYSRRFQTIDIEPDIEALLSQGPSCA

COc1c2c(c(C)c3c1C(=O)OC3)OC1(C)CC(O)C3(O)C(C)(C)OC(=O)CCC3(C)C1C2 (stereo not given)
inactive: Potency [1] | Potency [2] | Potency [3]

C[C@H](NCc1ccc(OCc2ccccc2F)cc1)C(N)=O
inactive: Potency [1] | Potency [2] | Potency [3]

CC1(C)CC[C@]2(C(=O)O[C@@H]3O[C@H](CO)[C@@H](O)[C@H](O)[C@H]3O)CC[C@]3(C)C(=CCC4[C@@]5(C)C[C@@H](O)[C@H](O)C(CO)(CO)C5CC[C@]43C)C2[C@@H]1O (stereo not given in full)
inactive: Potency [1] | Potency [2] | Potency [3]

CO[C@@H]1CC[C@H](OC[C@]2(COC(=O)c3ccc(C)[nH]3)[C@H](OC(C)=O)CC[C@@]3(C)[C@@H]4CC=C(C)[C@@H](C5=C(O)C(=O)OC5O)[C@]4(C)CC[C@@H]32)O[C@H]1C (stereo not given in full)
inactive: Potency [1] | Potency [2] | Potency [3]

C=C1[C@H]2CC[C@]3(O)[C@@](CC[C@@H]4[C@](C)(C(=O)O)CCC[C@]43C)(C2)[C@H]1OC(=O)/C(C)=C\C
inactive: Potency [1] | Potency [2] | Potency [3]

CCC[C@@H]1C[C@@H](C(=O)N[C@@H]([C@H]2O[C@H](SC)[C@H](OP(=O)(O)O)[C@@H](O)[C@H]2O)[C@H](C)Cl)N(C)C1
inactive: Potency [1] | Potency [2] | Potency [3]

CC(=O)OC1C(O)C(C)=C(CCC(C)CC(=O)O)C2(C)CCCC(C)(C)C12 (stereo not given)
inactive: Potency [1] | Potency [2] | Potency [3]

O=C1N(CC2CCCCN2)CCN1c1ccccc1 (stereo not given)
inactive: Potency [1] | Potency [2] | Potency [3]

C=C1C2(CCC(=O)OC2(C)C)CC(OC(=O)/C(C)=C/C)C2(C)C13OC14C(=O)OC(C)(C(=O)C12C(=O)OC4C)C3OC(C)=O (stereo not given)
inactive: Potency [1] | Potency [2] | Potency [3]

C=C1CCC[C@]2(C)C[C@]3(O)OC(=O)C(C)=C3C[C@@H]12
inactive: Potency [1] | Potency [2] | Potency [3]

C=C[C@H]1[C@H](O[C@@H]2O[C@H](CO)[C@@H](O)[C@H](O)[C@H]2O)OC=C(C(=O)OC)[C@H]1C[C@@H]1N[C@H](C(=O)O)Cc2c1[nH]c1ccccc21
inactive: Potency [1] | Potency [2] | Potency [3]

CC1(C)CC2C(O)C3=C(CC(C)(O)C2C1)C(=O)OC3O (stereo not given)
inactive: Potency [1] | Potency [2] | Potency [3]

CCNC(=O)[C@@H]1CCCN1C(=O)[C@H](CCCN=C(N)N)NC(=O)[C@H](CC(C)C)NC(=O)[C@@H](C)NC(=O)[C@H](Cc1ccc(O)cc1)NC(=O)[C@H](CO)NC(=O)[C@H](Cc1c[nH]c2ccccc12)NC(=O)[C@H](Cc1cnc[nH]1)NC(=O)[C@@H]1CCC(=O)N1
inactive: Potency [1] | Potency [2] | Potency [3]

COC(=O)[C@@]1(C)CC[C@]2(C(=O)O[C@@H]3O[C@H](CO)[C@@H](O)[C@H](O)[C@H]3O)CC[C@]3(C)C(=CCC4[C@@]5(C)CC[C@H](O[C@@H]6O[C@H](C(=O)O)[C@@H](O)[C@H](O)[C@H]6O)C(C)(C)C5CC[C@]43C)[C@@H]2C1 (stereo not given in full)
inactive: Potency [1] | Potency [2] | activity change, negative = inhibition [3] -8.19% [at 11.6 µM]

CC(/C=C/C1(O)C2(C)COC1(C)CC(=O)C2)O[C@@H]1O[C@H](CO)[C@@H](O)[C@H](O)[C@H]1O (stereo not given in full)
inactive: Potency [1] | Potency [2] | Potency [3]

COC(=O)[C@H](OC(C)=O)[C@H]1C(C)(C)C(=O)[C@H]2CC3=C4CC(=O)O[C@@H](c5ccoc5)[C@]4(C)CCC3[C@@]1(C)C2=O (stereo not given in full)
inactive: Potency [1] | Potency [2] | Potency [3]

CC1OC(O[C@H]2[C@@H](O)C[C@@]3(C)C([C@H](O)C[C@]4(C)C3CC=C3C5CC(C)(C)CC[C@]5(C(=O)OC5OC(CO)C(O)C(O)C5OC5OCC(OC6OCC(OC7OCC(O)C(O)C7O)C(O)C6O)C(OC6OCC(O)(CO)C6O)C5O)CC[C@]34C)[C@]2(C)CO)C(O)C(O)C1O (stereo not given in full)
inactive: activity, negative = inhibition [1] -3.12% [at 9.52 µM] | activity change, negative = inhibition [2] -6.84% [at 9.73 µM] | activity change, negative = inhibition [3] 2.08% [at 11.6 µM]

Cc1c(CN(C)C(=O)/C=C/c2cnc3c(c2)CCC(=O)N3)oc2ccccc12
inactive: Potency [1] | Potency [2] | Potency [3]

C[C@@H]1CC[C@]2(C(=O)O[C@@H]3O[C@H](CO)[C@@H](O)[C@H](O)[C@H]3O)CC[C@]3(C)C(=CCC4[C@@]5(C)C[C@@H](O)[C@H](O)C(C)(C)C5CC[C@]43C)C2[C@]1(C)O (stereo not given in full)
inactive: Potency [1] | Potency [2] | Potency [3]

CO[C@@H]1COCC[C@@H]1N[C@@H]1CC[C@@](C(=O)N2CCc3ncc(C(F)(F)F)cc3C2)(C(C)C)C1
inactive: Potency [1] | Potency [2] | Potency [3]

CCC(C)C1NC(=O)C2CCCN2C(=O)C(C(C)C)NC(=O)c2ccccc2NC(=O)C(Cc2ccc(O)cc2)NC(=O)C(C)NC(=O)C(C(C)O)NC1=O (stereo not given) (cyclo([2Abz]VPITAY); configuration not given here)
inactive: Potency [1] | Potency [2] | Potency [3]

CC(C)(O)c1ccc2c(c1)C(O)CC1C(C)(C(=O)O)CCCC21C (stereo not given)
inactive: Potency [1] | Potency [2] | Potency [3]

C=C1CC2C3(C)C(OC(C)=O)CC(=O)OC(C)(C)C3C(O)C(OC(C)=O)C2(C)C2C(=O)OC(C)C(=O)C12C (stereo not given)
inactive: Potency [1] | Potency [2] | Potency [3]

CC1CCC2(O1)C(C)(C)CC(O[C@@H]1O[C@H](CO[C@@H]3OC[C@](O)(CO)[C@H]3O)[C@@H](O)[C@H](O)[C@H]1O)CC2(C)O (stereo not given in full)
inactive: Potency [1] | Potency [2] | Potency [3]

CC(/C=C/C1(O)C(C)(C)CC(O)CC1(C)O)OC1OC(CO)C(O)C(O)C1O (stereo not given)
inactive: Potency [1] | Potency [2] | Potency [3]

C[C@@H]1C(=O)O[C@H]2CC34[C@H]5C[C@@H](C(C)(C)C)C36[C@@H](OC(=O)[C@@H]6O)O[C@@]4(C(=O)O5)[C@]21O (stereo not given in full)
inactive: Potency [1] | Potency [2] | Potency [3]

COC(=O)CC[C@@H](C)[C@H]1CC[C@H]2[C@@H]3CC(=O)[C@H]4C[C@H](OC(C)=O)CC[C@]4(C)[C@H]3CC[C@]12C
inactive: Potency [1] | Potency [2] | Potency [3]

O=S(=O)(NC1CCNCC1)c1cc(S(=O)(=O)c2ccccc2)ccc1C(F)(F)F
inactive: Potency [1] | Potency [2] | Potency [3]

CC1(C)CC[C@]2(C(=O)O)CC[C@]3(C)C(=CCC4[C@@]5(C)CC[C@H](O[C@@H]6O[C@H](C(=O)O)[C@@H](O)[C@H](O)[C@H]6O)C(C)(CO)C5CC[C@]43C)C2C1 (stereo not given in full)
inactive: Potency [1] | Potency [2] | Potency [3]

C=CC(C)(O)CO[C@@H]1O[C@H](CO)[C@@H](O)[C@H](O)[C@H]1O (stereo not given in full)
inactive: Potency [1] | Potency [2] | Potency [3]

C=C1CC[C@H]2[C@@H](/C=C(\C)C(=O)[C@@]3(OC(C)=O)C[C@H](C)[C@H](OC(C)=O)[C@@H]3[C@H]1OC(C)=O)C2(C)C
inactive: Potency [1] | Potency [2] | Potency [3]

C[C@@H]1CCC2C(C)(C)[C@H](O)CC[C@]2(C)[C@@]12Cc1c(O)cc3c(c1O2)CN(CCO)C3=O (stereo not given in full)
inactive: Potency [1] | Potency [2] | Potency [3]

C[C@@H](OC(=O)/C=C/c1ccc(O)cc1)C1=C[C@]2(C=C[C@@H]3C(C(=O)O)=CO[C@@H](O[C@@H]4O[C@H](CO[C@@H]5O[C@H](CO)[C@@H](O)[C@H](O)[C@H]5O)[C@@H](O)[C@H](O)[C@H]4O)[C@@H]32)OC1=O
inactive: Potency [1] | Potency [2] | Potency [3]

CC(=O)O[C@@H]1C[C@@]23C[C@@]24CC[C@H](OC2OC[C@@H](O)[C@H](O)[C@H]2O)C(C)(C)[C@@H]4CC[C@H]3[C@]2(C)CC3OC4(C[C@@H](C)C3[C@@]12C)OCC1(C)OC14 (stereo not given in full)
inactive: Potency [1] | Potency [2] | Potency [3]

CC(C)CC(=O)OC[C@H]1O[C@@](COC(=O)CC(C)C)(O[C@H]2O[C@H](CO)[C@@H](O)[C@H](O)[C@H]2OC(=O)CC(C)C)[C@@H](OC(=O)CC(C)C)[C@@H]1O
inactive: Potency [1] | Potency [2] | Potency [3]

C=CC1(C)C=C2C(=O)CC3C(C)(C)CCCC3(C(=O)O)C2(O)CC1 (stereo not given)
inactive: Potency [1] | Potency [2] | Potency [3]

CC(C)N(C[C@H]1O[C@@H](n2cnc3c(N)ncnc32)[C@H](O)[C@@H]1O)C1CC(CCc2nc3ccc(C(C)(C)C)cc3[nH]2)C1 (stereo not given in full)
inactive: Potency [1] | Potency [2] | Potency [3]

COc1cc2c(cc1O)C1(Cc3ccc4c(c3C1=O)OCO4)N(C)CC2 (stereo not given)
inactive: Potency [1] | Potency [2] | Potency [3]

CC(c1c[nH]c2ccccc12)C(O)C(=O)O (stereo not given)
inactive: Potency [1] | Potency [2] | Potency [3]

CC(C)(O)CNc1nc(Nc2ccnc(C(F)(F)F)c2)nc(-c2cccc(C(F)(F)F)n2)n1
inactive: Potency [1] | Potency [2] | Potency [3]

CC1=C2C(=O)O[C@@H](c3ccoc3)[C@]2(C)CCC1
inactive: Potency [1] | Potency [2] | Potency [3]

CCCOc1ccn2c(C(C)=O)cc(-c3ccccc3S(C)(=O)=O)c2c1
inactive: Potency [1] | Potency [2] | Potency [3]

C[C@@H]1C(=O)O[C@H]2[C@H]1CC[C@@]1(C)C(=O)C=C[C@](C)(O)[C@H]21
inactive: Potency [1] | Potency [2] | Potency [3]

CC(=O)c1c(O)cc2cccc3c2c1CC(C)(O)O3 (stereo not given)
inactive: Potency [1] | Potency [2] | Potency [3]

COc1c(C)c2c(c(O)c1C/C=C(\C)CC/C=C(\C)CCC(=O)O)C(=O)OC2
inactive: Potency [1] | Potency [2] | Potency [3]

CC(C)(O)/C=C1/C(=O)C(C)(C)C(=O)C(C)(C)C1(O)O[C@@H]1O[C@H](COC(=O)c2cc(O)c(O)c(O)c2)[C@@H](O)[C@H](O)[C@H]1O (stereo not given in full)
inactive: Potency [1] | Potency [2] | Potency [3]

C=CCc1ccc(O[C@@H]2O[C@H](CO)[C@@H](O)[C@H](O)[C@H]2O)c(OC)c1
inactive: Potency [1] | Potency [2] | Potency [3]

CC1=CCC2C(C)(CO)CCCC2(CO)C1CO (stereo not given)
inactive: Potency [1] | Potency [2] | Potency [3]

COc1cc(/C=C/C(=O)OC2CC3CCC2(C)C3(C)C)ccc1O (stereo not given)
inactive: Potency [1] | Potency [2] | Potency [3]

COc1cc([C@H]2OC[C@@H]3[C@@H](c4ccc(O[C@@H]5O[C@H](CO)[C@@H](O)[C@H](O)[C@H]5O)c(OC)c4)OC[C@]23O)ccc1O
inactive: Potency [1] | Potency [2] | Potency [3]
